About 9,100 (2.5%) of roughly 360,000 compounds were called active. Roughly 4% stayed inconclusive and do not appear here. Cut-off read from the data, not from the text of the source: active = max response below about -50%; inconclusive = no clear call, values can overlap the other calls; inactive = above that. Only a selection was taken, and actives are over-represented in it overall.

Data on 57 compounds can be found in PubChem BioAssay AID652054 (National Center for Advancing Translational Sciences (NCATS), 2013).
% is set by controls: 0 for no effect and ±100 for the full control effect.

For the test, the target named is D(3) dopamine receptor (Homo sapiens) (UniProt P35462). Kind of test: qHTS of D3 Dopamine Receptor Antagonist: qHTS. The settings on record: D3R cells, DiscoveRx beta-arrestin luminescence, antagonist mode; stronger effect = lower value. From the text: D3 DARs represent a very important target for the treatment of several neuropsychiatric disorders. Indeed, one of the most promising therapeutic applications for the D3 DAR is in the area of addiction and related disorders. […] These findings have been observed with a number of addictive substances including cocaine, amphetamine, nicotine, and alcohol. […] Antagonism of the D3 DAR may also be therapeutic in the treatment of schizophrenia or psychosis. […] Since the D3 DAR is expressed in areas of the CNS associated with the control of mood and emotion, it has been hypothesized that selective antagonism of the D3 DAR may be effective in treating psychosis without inducing the motor side effects typically seen with D2 DAR antagonists.
Chain of D(3) dopamine receptor (Homo sapiens) (P35462 whole entry, looked up): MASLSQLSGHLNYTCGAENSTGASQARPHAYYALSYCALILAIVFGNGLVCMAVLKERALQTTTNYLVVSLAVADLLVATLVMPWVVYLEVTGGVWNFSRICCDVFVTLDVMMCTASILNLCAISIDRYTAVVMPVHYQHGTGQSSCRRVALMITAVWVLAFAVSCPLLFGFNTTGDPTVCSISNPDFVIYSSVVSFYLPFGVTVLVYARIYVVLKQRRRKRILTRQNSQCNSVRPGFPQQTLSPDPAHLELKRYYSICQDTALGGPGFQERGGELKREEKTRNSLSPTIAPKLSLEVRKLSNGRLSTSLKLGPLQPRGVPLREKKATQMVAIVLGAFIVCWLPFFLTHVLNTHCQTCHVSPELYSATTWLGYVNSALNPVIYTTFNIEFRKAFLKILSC
This part of the project aims to discover novel antagonist.
NIH Chemical Genomics Center [NCGC]
NIH Molecular Libraries Probe Centers Network [MLPCN]
Assay Submitter (PI): David Sibley, NINDS
Freshly passaged cells are plated in 1536 well white, solid bottom plates at a density of 1500 cells/well in 3microl of complete media. After an overnight incubation at 37 degrees C in 5% CO2, cells are loaded with 23nl of test compound from the compound library (as well as dopamine controls) using a 1536 pintool and incubated at 37 degrees C for 90 minutes. Two microliters of DiscoveRx reagent is then added to all cells, and they are incubated for an additional 30 - 60 minutes at room temperature. Following incubation, luminescence is measured on a ViewLux CCD-based luminometer reader using a 20 sec exposure time.
For `O=C(CC(CC(=O)c1ccccc1)c1ccco1)c1ccccc1`, the max response, negative = inhibition is 11.4% (inactive). For `C=CCc1cc(C)ccc1OCCCn1ccnc1`, the max response, negative = inhibition is -3.51% (inactive).

Turning to `COc1ccc(C(=O)N2CCCCC2c2cc(C(=O)Nc3ccc(F)c(Cl)c3)no2)cc1` (configuration not stated), the max response, negative = inhibition was -6.17% (inactive). Regarding `CC(C)C[C@@H]1COc2cc(N3CCC[C@@H]3CO)ccc2S(=O)(=O)N1`, the max response, negative = inhibition is 18.9% (inactive). In the case of `COC(=O)c1ccc(Oc2nc(Nc3ccc(F)cc3)nc(N3CCCC3)n2)cc1`, the max response, negative = inhibition was -22.6% (inactive). For `COc1ccc2cc(C3=CC(=O)C[C@H](c4ccc5c(c4)OCO5)C3)ccc2c1`, the max response, negative = inhibition was 6.05% (inactive). The result for `O=C(CCS(=O)(=O)c1cccc2nsnc12)N1CCN(c2ccccc2F)CC1` reads 1.65% (inactive). Consider `CC1(C(=O)NS(=O)(=O)c2ccccc2)CCN1C(=O)C/C=C/c1ccccc1` (configuration not stated), for which the max response, negative = inhibition is -9.32% (inactive). For the compound `Brc1ccc(CN2CC[C@H]3C=CCc4cccc(c43)C2)cc1`, the max response, negative = inhibition was -107% (active). Consider `Cc1cc(C)nc(S/C=C/C(=O)c2ccccc2)n1`, for which the max response, negative = inhibition is -62.5% (active). As to `CCOc1ccccc1NC(=O)Nc1cc(OC)ccc1OC`, the max response, negative = inhibition was -69.8% (active). `O=C(Nc1cc(Br)ccc1F)c1nc[nH]c1C(=O)NCc1ccccc1`: the max response, negative = inhibition is -14.4% (inactive).

Regarding `COc1ccccc1CNC(=O)CN1CCC(n2cnc3cc(F)ccc32)CC1`, the max response, negative = inhibition was -0.289% (inactive). As to `CCCNC(=O)C1CC(=O)N(c2ccc(OCc3ccccc3)cc2)C1` (configuration not stated), the max response, negative = inhibition was 0% (inactive). In the case of `O=C(CN1CCc2cc3c(cc2C1)OCCCO3)Nc1ccccc1`, the max response, negative = inhibition was -19.3% (inactive). For the compound `O=C(Nc1ccc(Sc2ccc(Br)cc2)cc1)c1ccco1`, the max response, negative = inhibition was 17.2% (inactive). Regarding `CC1(C(=O)NS(=O)(=O)c2cccc(OC(F)F)c2)CCN1C(=O)C1CC1` (configuration not stated), the max response, negative = inhibition is -9.73% (inactive). On to `C[C@@H]1CN([C@@H](C)CO)C(=O)c2cc(NS(C)(=O)=O)ccc2O[C@@H](C)CCCCO[C@H]1CN(C)C(=O)Nc1ccc2c(c1)OCO2`, for which the max response, negative = inhibition is -18.4% (inactive). The value for `Cc1nnc(NC(=O)CCCOc2ccccc2)s1` was 14.4% (inactive); that for `CCOC(=O)N1CCN(S(=O)(=O)c2ccc(Br)cc2)CC1` was 8.1% (inactive). The result for `Cc1[nH]c2ccccc2c1C(=O)c1cc([C@H](NC(=O)OC(C)(C)C)C(C)C)sc1N` reads 17.9% (inactive); that for `CCCCN(C)CCC(=O)Nc1ccc(Cl)cc1`, -52.6% (active).

`CCCS(=O)(=O)NC(=O)C1(C)CCCN(C(=O)c2cc(C)on2)C1` (configuration not stated): the max response, negative = inhibition was 2.9% (inactive). For `O=C(Nc1ccc(CSc2ccccc2)cc1)c1ccc(CN2CCOCC2)cc1`, the max response, negative = inhibition is 2.28% (inactive). The value for `C[C@H](CO)N1C[C@H](C)[C@@H](CN(C)Cc2ccc3c(c2)OCO3)OCc2cnnn2CCCC1=O` was 9.24% (inactive). As for `O=C(CSc1nnc(-c2ccco2)n1-c1ccccc1)NCCc1ccccc1`, the max response, negative = inhibition was -54.3% (active). `O=C(CN1CCC(O)(c2ccccc2)CC1)Nc1ccc2c(c1)OCCO2`: the max response, negative = inhibition is -57.9% (active).

Turning to `COC(=O)c1[nH]c2ccccc2c1NC(=O)CN1CCCc2ccccc21`, the max response, negative = inhibition is 9.03% (inactive). In the case of `COc1ccc(-c2csc(C(O)c3cccc(Cl)c3)n2)cn1` (configuration not stated), the max response, negative = inhibition was -24% (inactive). The value for `Cc1nn(C)cc1C(=O)NNC(=S)Nc1ccc(Cl)cc1` was -63.2% (active); that for `CSCc1nnc(NC(=O)c2ccc(S(=O)(=O)N3CCCCC3C)cc2)o1` (configuration not stated) was -20% (inactive). The result for `CCc1cc(C(=O)c2ccc(OC)cc2)c(NC(=O)CN2CCN(C)CC2)s1` reads -7.92% (inactive); that for `CCN1CCN(C(=O)c2ccccc2N(C)S(=O)(=O)c2ccc(C)cc2)CC1`, -77.3% (active). `CCOc1cc(CNn2c(C)nnc2SCC(=O)NC(C)(C)C)ccc1OCC(=O)NC(C)(C)C`: the max response, negative = inhibition is 4.21% (inactive). As for `O=C(N/N=C/c1ccc(O)cc1)/C(=C/c1ccc([N+](=O)[O-])cc1)NC(=O)c1ccccc1`, the max response, negative = inhibition is -52.3% (active). Take `COc1ccc(-c2ccc3[nH]c4c(c3c2)CCN2C[C@H]3[C@H](C)ON(C)[C@H]3C[C@@H]42)cc1`: the max response, negative = inhibition was -2.08% (inactive). Consider `O=C(NCc1nnc(SCC(=O)N2CCCCCC2)o1)c1ccc(F)cc1`, for which the max response, negative = inhibition was -15.6% (inactive). Take `CCOc1ccc(CCN2C(=S)N([C@@H](CC(C)C)CN3CCC[C@@H]3CN3C(=S)NC[C@@H]3Cc3ccc(O)cc3)C[C@@H]2Cc2ccc(O)cc2)cc1`: the max response, negative = inhibition is 1.51% (inactive).

For `CCOC(=O)N1C(=O)C[C@](Sc2ccc(C)cc2)(C(=O)OC)[C@H]1c1ccccc1`, the max response, negative = inhibition is 28.6% (inactive). As to `CCCc1c(C)nc2scc(-c3ccc(Cl)cc3)n2c1=O`, the max response, negative = inhibition was 3.72% (inactive). For the compound `CC(C)(C)C1CCC(=O)N2CCC[C@]2(c2ccccc2)C1` (some centres not stated), the max response, negative = inhibition was 0% (inactive). On to `COc1ccc(OC)c(C(=O)c2ccc(C(=O)N3CCN(Cc4csc(C)n4)CC3)cc2)c1`, for which the max response, negative = inhibition was -18% (inactive). As to `CN1CCN(CCC(=O)N/N=C/C=C2\N(C)c3ccccc3C2(C)C)CC1`, the max response, negative = inhibition is -23.3% (inactive). `Cc1ccc(OCCCC(=O)N2CCOCC2)c(C)c1`: the max response, negative = inhibition is 4.43% (inactive).

`Cc1nc2c(OCc3cccc(Cl)c3)cccn2c1N(C)CC1CC1`: the max response, negative = inhibition is -0.943% (inactive). The result for `CC1CSc2nnc(CCc3ccccc3)n21` (configuration not stated) reads -21.1% (inactive). Consider `CCN(CC)CCCSc1nc2ccccc2s1`, for which the max response, negative = inhibition was -73.9% (active).

Consider `CCOC(=O)CCC(=O)OCC(=O)NC(C)C1CC2CCC1C2` (configuration not stated), for which the max response, negative = inhibition is -55.1% (active). In the case of `CCOc1ccc(CCN2C(=O)C(=O)N([C@@H](Cc3ccc(O)cc3)CN3CCC[C@H]3CN3C(=O)C(=O)NC[C@@H]3CC(C)C)C[C@@H]2Cc2ccccc2)cc1`, the max response, negative = inhibition is -23.4% (inactive).

In the case of `O=c1c2c3c(sc2n(CCN2CCCC2)c(=O)n1Cc1ccccc1)CCCCC3`, the max response, negative = inhibition is -21.9% (inactive). With `COC(=O)[C@]12CCCCC=C1N(Cc1ccc(Cl)cc1Cl)C(=O)[C@H](CC(=O)NCc1cccc3ccccc13)C2`, the max response, negative = inhibition is -15.1% (inactive).

With `CC(=O)c1cccc(-c2cnc3c(NC=O)cc(-c4ccc(N(C)C)cc4)cn23)c1`, the max response, negative = inhibition is 4.39% (inactive).

For `O=S(=O)(c1ccc(Br)cc1)c1nc(-c2ccccc2)oc1N1CCOCC1`, the max response, negative = inhibition is -1.47% (inactive). On to `CCOc1ccc(CCN2C(=S)N([C@@H](CC(C)C)CN3CCC[C@@H]3CN3C(=S)NC[C@@H]3Cc3ccc(O)cc3)C[C@@H]2CC(C)C)cc1`, for which the max response, negative = inhibition was 21.8% (inactive). In the case of `CC(=O)Nc1ccc(S(=O)(=O)N2CCN(CCCOc3cc(C)ccc3C)CC2)cc1`, the max response, negative = inhibition was 15.6% (inactive). With `N#Cc1ccc(CSc2nnc(-c3ccccn3)n2-c2ccc(Cl)cc2)cc1`, the max response, negative = inhibition is -15.7% (inactive).

As for `Cc1ccccc1Cn1c(C)c(C(=O)NCc2cccc(C(F)(F)F)c2)sc1=O`, the max response, negative = inhibition is -29.9% (inactive).
